Test in all cases: NCI-60 one-dose screen, 48 h (100 = growth as untreated, 0 = no growth, -100 = all killed)
In assay [1] the test system is BT-549 breast. The conditions noted are these: 10 µM unless noted.
Assay [2] deals with MDA-MB-435 melanoma. The following applies: 10 µM unless noted.
Assay [3] deals with SW-620 colon. The following applies: 10 µM unless noted.
Assay [4] concerns HCT-116 colon. The following applies: 10 µM unless noted.
Assay [5] has as its system HCC-2998 colon. The following applies: 10 µM unless noted.
For assay [6], the system named is KM12 colon. The conditions noted are these: 10 µM unless noted.
The subject of assay [7] is MCF7 breast. The conditions noted are these: 10 µM.

The panel holds about 83,000 compounds, 20% with a hit somewhere; the sample as a whole holds those more often.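 Step 1: grow cells in 96-well plates. Step 2: add test compound at a single concentration. Step 3: incubate 48 h. Step 4: record percent growth.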 Unmarked numbers belong to inactive results. The source made the active and inactive calls. The calls were made as follows: active = growth percent below 10; inactive = the rest.

For the molecule `COc1cc(C2C3=C(COC3=O)N(CCO)c3cc4c(cc32)OCCO4)cc(OC)c1O` (stereo not given), the growth in assay [1] was -3.23% (active); in assay [2] it was -35.1% (active); in assay [3] it was 17.2%; in assay [4] it was 12.8%; in assay [5], -10.7% (active); in assay [6] it was -15.3% (active).

On to `O=S1(=O)N(Cc2ccccc2)[C@@H](Cc2ccccc2)[C@H](O)[C@H](O)[C@H](Cc2ccccc2)N1Cc1ccccc1`, for which the growth in assay [1] was 15.7%; in assay [2], -4.2% (active); in assay [3], 9.22% (active); in assay [4], -36.5% (active); in assay [5], -45.7% (active); in assay [6], -41.7% (active).

Regarding `CCOC(=O)c1c(C=O)nc2ccccc2c1/C=C/c1ccc(Cl)cc1`, the growth was 99.6% in assay [1]; 101% in assay [2]; 78% in assay [7]; 82.4% in assay [4]; 110% in assay [5]; 96.1% in assay [6].

Consider `COc1ccc(C2C3=C(COC3=O)N(CCO)c3cc4c(cc32)CCC4)cc1` (stereo not given), for which the growth in assay [1] is 38.4%; in assay [2], 0.306% (active); in assay [3], 31.5%; in assay [4] it was 33.5%; in assay [5] it was 61.1%; in assay [6] it was 21.2%.

In the case of `O=C(NC(=S)Nc1cccc(NC(=S)NC(=O)c2ccccc2)c1)c1ccccc1`, the growth is 58.4% in assay [1]; 61.4% in assay [2]; 74.6% in assay [3]; 58.3% in assay [7]; 67.2% in assay [4]; 68% in assay [6].

For the molecule `Fc1cccc(COc2ccc(Nc3ncnc4onc(-c5ccccc5)c34)cc2)c1`, the growth in assay [1] was 12.8%; in assay [2], -54.7% (active); in assay [7], 14%; in assay [4], 8.15% (active); in assay [5] it was 9.52% (active); in assay [6], 9.57% (active).

`COc1cc(/C=C/C(=O)N2c3ccccc3CC2C)c(OC)c2c1OCO2` (stereo not given): the growth in assay [1] was 97.7%; in assay [2], 85.8%; in assay [3], 93.8%; in assay [7], 91.6%; in assay [4], 97.2%; in assay [6], 93.8%.

As for `COc1ccc(C2C3=C(COC3=O)N(CCO)c3cc4c(cc32)CCC4)cc1OC` (stereo not given), the growth in assay [1] was 29.2%; in assay [2], -45.6% (active); in assay [3], 14.7%; in assay [4] it was 14.3%; in assay [5], -0.413% (active); in assay [6], -8.65% (active).

On to `NC1C(N)C(N)C1N` (stereo not given), for which the growth in assay [1] was 107%; in assay [2], 122%; in assay [3], 106%; in assay [4] it was 103%; in assay [5], 99.9%; in assay [6], 119%.

Take `COc1cc(C2C3=C(COC3=O)N(CCO)c3cc4c(cc32)CCC4)cc(OC)c1O` (stereo not given): the growth in assay [1] was -7.32% (active); in assay [2] it was -26.8% (active); in assay [3] it was 12.1%; in assay [4], 8.94% (active); in assay [5], -22.4% (active); in assay [6], -20.6% (active).

`CCCCC1COc2cccc3c2N1C=C/C3=C\C(=O)N(C)c1ccccc1` (stereo not given): the growth in assay [1] was 50.8%; in assay [2] it was 69%; in assay [3] it was 73.4%; in assay [7], 66.7%; in assay [4], 36.1%; in assay [6], 65.2%.

As for `O=C1CCC(N2C(=O)c3cccc(NCCCCCCOc4ccc(Nc5nccc(Nc6ccccc6)n5)cc4)c3C2=O)C(=O)N1` (stereo not given), the growth is 65.1% in assay [1]; 75.9% in assay [2]; 66.8% in assay [7]; 77.6% in assay [4]; 98.4% in assay [5]; 88.5% in assay [6].

As for `C1CCN(c2nc(N3CCCCC3)nc(N3CCOCC3)n2)CC1`, the growth in assay [1] was 109%; in assay [2] it was 101%; in assay [3], 103%; in assay [4], 105%; in assay [5], 90.7%; in assay [6], 106%.

Regarding `COc1ccc(-c2cn3c(C(=O)Nc4ccccc4Cl)c(-c4ccccc4)c4c3n2CCCC4)cc1`, the growth is 86.4% in assay [1]; 80% in assay [2]; 82.5% in assay [3]; 71.3% in assay [7]; 73.2% in assay [4]; 82.8% in assay [6].

On to `O=S1(=O)N(Cc2ccccc2)[C@@H](Cc2ccccc2)C2O[C@H]2[C@H](Cc2ccccc2)N1Cc1ccccc1` (stereo not given in full), for which the growth was 63.1% in assay [1]; 60.1% in assay [2]; 50.6% in assay [3]; 17% in assay [4]; 61.4% in assay [5]; 40.2% in assay [6].

For `CCN1C(=O)N(c2ccccc2)C2Nn3c(s/c(=C4\C(=O)N(C(C)C)c5ccccc54)c3=O)=NC21` (stereo not given), the growth in assay [1] was 107%; in assay [2] it was 99.7%; in assay [7] it was 98.8%; in assay [4], 105%; in assay [5] it was 112%; in assay [6], 105%.

On to `Cc1nc(Nc2ccccn2)sc1C(=O)/C=C/c1ccc(Cl)cc1`, for which the growth is 19% in assay [1]; -28.8% (active) in assay [2]; 25.2% in assay [3]; 17.6% in assay [7]; 14.3% in assay [4]; 8.26% (active) in assay [6].

`CCOc1ccc2nc(C)cc(Nc3ccc(Br)cc3)c2c1`: the growth was 108% in assay [1]; 110% in assay [2]; 94.8% in assay [3]; 76.6% in assay [7]; 80.4% in assay [4]; 108% in assay [6].

In the case of `CN1C(=O)N(C)C2C1NN=c1s/c(=C\c3c[nH]c4ccccc34)c(=O)n12` (stereo not given), the growth in assay [1] is 12.3%; in assay [2], 102%; in assay [3], 28.6%; in assay [7] it was 16%; in assay [4] it was 5.95% (active); in assay [6], 4.61% (active).

With `Cc1ccc(C(=O)c2oc3ccc4c(C)cc(=O)oc4c3c2C)cc1`, the growth in assay [1] is 40.8%; in assay [2] it was 29.7%; in assay [3], 23.2%; in assay [7], 9.99% (active); in assay [4], 21.7%; in assay [6], 17.8%.

The values above are taken from PubChem BioAssay (NCI).
